# Bioassay records: PubChem, National Center for Advancing Translational Sciences (NCATS)
# A selection: hits, their analogues and other compounds. The true share with any hit is near 18%.
# TDP1 cell CPT: DT40-hTDP1 cell growth loss with CPT | chicken DT40 Tdp1-/-;hTDP1 cells + 20 nM CPT, ATP luminescence, 48 h | AID 686979 | actives 12% (n = 420,000) | Potency, µM (top dose mostly 46.2 µM), inactives show top-dose activity change, negative = growth inhibition, most hits filed as inhibitors; note: potency is the fitted concentration of half-maximal effect; nearly all actives have a fitted effect of over 55% in size
#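 Cell growth measured by CellTiter-Glo luminescence after a minimum 48 h, 37 C compound exposure with 20 nM CPT in Tdp1-knockout DT40 cells stably expressing hTDP1, seeded 400/well; qHTS titration format.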
# TDP1 inh: TDP1 (human) enzyme inhibition | recombinant TDP1, AlphaScreen DNA substrate cleavage | Potency, µM (highest dose often 130 µM), for the others: at the highest dose activity change, negative = inhibition, usual class: inhibitors | actives 0.28% (n = 350,000); note: potency is the fitted concentration of half-maximal effect; nearly all actives have a fitted effect of over 40% in size
#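 Enzyme-compound mixtures sat 15 min at room temperature, followed by a 5 min reaction with 15 nM final substrate and 10 min with AlphaScreen beads. Recombinant human Tdp1 was used at 1 nM final.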
# CtBP-E1A inh: CtBP/E1A binding inhibition. AID 651724. AlphaScreen GST-E1A/His-CtBP binding, 1536-well; active compounds read low. activity change, % (test concentration not listed). actives 0.49% (n = 340,000); in the data active = activity change below about -65%; inconclusive = mostly about -30% to -63%
#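 Homogeneous bead-based format: GST-tagged E1A captured on glutathione donor beads, His-tagged CtBP on nickel acceptor beads; compounds precede bead addition by 2 h at 37 °C.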
# IL-1B inflam inh: blocks inflammasome-driven IL-1 beta release. actives 4.7% (n = 360,000). THP-1 LPS/ATP IL-1B secretion, AlphaLISA, 16 h; active compounds read low. activity change, % at 57.5 µM; in the data active = activity change below about -50%; inconclusive = mostly about -30% to -49%
#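 THP-1 cells pretreated 1 hr with compounds (up to 57.5 uM final), then stimulated with LPS (250 ng/mL final) plus ATP (1.25 mM final); secreted IL-1B measured by AlphaLISA after 16 hr, decreased signal indicating inhibition.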
# Six1-Eya2 inh: inhibitors of human Six1/Eya2 interaction | Q15475+O00167 | AlphaScreen GST-Six1/His-Eya2 binding, biochemical; active compounds read low | activity change, % (test concentration not listed) | actives 0.56% (n = 360,000); in the data active = activity change below about -65%; inconclusive = mostly about -30% to -63%
# Target sequence (O00167 whole entry, looked up): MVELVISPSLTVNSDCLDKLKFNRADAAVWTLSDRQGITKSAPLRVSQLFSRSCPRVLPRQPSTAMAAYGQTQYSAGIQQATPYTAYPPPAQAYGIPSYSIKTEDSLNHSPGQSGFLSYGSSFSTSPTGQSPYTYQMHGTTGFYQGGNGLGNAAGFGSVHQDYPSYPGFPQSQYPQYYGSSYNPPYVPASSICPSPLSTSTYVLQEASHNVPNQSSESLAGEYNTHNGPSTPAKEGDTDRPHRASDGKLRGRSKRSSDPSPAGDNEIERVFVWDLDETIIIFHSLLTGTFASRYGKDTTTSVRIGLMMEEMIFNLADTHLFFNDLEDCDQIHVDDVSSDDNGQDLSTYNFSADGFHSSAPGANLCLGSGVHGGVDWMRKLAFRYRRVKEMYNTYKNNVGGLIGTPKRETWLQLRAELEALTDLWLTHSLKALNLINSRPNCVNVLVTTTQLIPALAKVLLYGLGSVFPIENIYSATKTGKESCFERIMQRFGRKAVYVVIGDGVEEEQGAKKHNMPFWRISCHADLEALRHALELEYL
# Target sequence (Q15475 whole entry, looked up): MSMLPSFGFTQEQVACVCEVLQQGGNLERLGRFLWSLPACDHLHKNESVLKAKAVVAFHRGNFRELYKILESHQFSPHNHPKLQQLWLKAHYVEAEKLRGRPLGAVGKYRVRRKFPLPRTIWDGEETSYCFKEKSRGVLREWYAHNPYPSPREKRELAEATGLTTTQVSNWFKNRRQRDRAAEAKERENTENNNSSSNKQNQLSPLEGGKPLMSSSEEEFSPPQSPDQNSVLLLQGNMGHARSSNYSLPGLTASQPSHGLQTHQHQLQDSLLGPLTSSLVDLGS
#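 GST-Six1 + His-Eya2 (5X stock: 250/500 nM); Tris pH 8.0, 300 mM NaCl, 0.05% BSA, 0.02% Tween 20; GSH donor/Ni acceptor beads; 1 h 37 °C dark; AlphaScreen readout.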
# TDP1 cell noCPT: qHTS for Inhibitors of human tyrosyl-DNA phosphodiesterase 1 (TDP1): qHTS in cells in absence of CPT; DT40 Tdp1-/- hTDP1 cells, no CPT, ATP luminescence, 48 h; Potency, µM (titrated, usually from 46.2 µM), for inactives: at the top dose activity change, negative = growth inhibition, usual class: inhibitors; actives 15% (n = 420,000); AID 686978, 2013; note: potency is the fitted concentration of half-maximal effect; nearly all actives have a fitted effect of over 55% in size
#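 Compound effects on proliferation are scored in DT40 Tdp1-/-;hTDP1 cells in the absence of CPT. ATP levels (CellTiter-Glo luminescence) are recorded after a ≥48 hr, 37 °C incubation.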
# Starred values were filed as active, the others as inactive; u = inconclusive; x = not tested or not shown; [ ] = dose if it differs, or a comment. Unless noted, calls come from the whole dose curve; as a rule, active = well fitted curve in the direction sought with a large enough effect; inconclusive = small, poorly fitted or top-dose-only effect, or another doubt; inactive = no such curve, though single readings can be large; an effect the other way counts as inactive or inconclusive. % is set by controls: 0 for no effect and ±100 for the full control effect.
SMILES,TDP1 cell CPT,TDP1 inh,CtBP-E1A inh,IL-1B inflam inh,Six1-Eya2 inh,TDP1 cell noCPT
CCC(=O)Nc1ccccc1-c1nc2ccccc2n(C(CC)C(=O)Nc2cccc(C(C)=O)c2)c1=O (stereo unspecified),u,11%,x,x,x,u
OCC[C@@H]1C[C@@H](O)[C@H](O)[C@]2(Cc3ccccc3O2)O1,-6%,x,9,11,6,2%
O=C(CNC(=O)c1ccc(Br)o1)NCc1ccc(Cl)cc1Cl,3%,3%,-6,11,-10,5%
O=C1NC(=S)N/C1=C/c1cc2c(cc1[N+](=O)[O-])OCO2,4.1µM*,x,x,-9,-3,0.58µM*
CCN1C(=O)/C(=C2\C=Cc3ccccc3N2CC)SC1=S,15µM*,14%,u,-4,u,18µM*
Cc1ccnc(NC(=S)NC(=O)/C=C/c2ccco2)c1,10µM*,2%,0,44,-4,9.2µM*
CCOC(=O)n1c(=O)n(Cc2ccccc2C)c2ccccc21,-28%,-3%,-4,-4,-4,u
CCOC(=O)C1=CC[C@H]2c3c(c4ccccc4n3C)C[C@H]1N2C,29µM*,3%,-11,2,-18,u
CC(=O)c1ccc(NC(=O)c2ccc(S(=O)(=O)N3CCCC3)cc2)cc1,u,4%,13,0,-8,16µM*
CCOC(=O)C1(CCOC)CCN(Cc2ccncc2)CC1,15%,x,4,22,-1,-4%
CCCN(CCC)C(=O)COc1cc(=O)n(CC)c2ccccc12,u,3%,4,20,-5,u
COC(=O)Cn1ccc2cc(S(=O)(=O)N3CCCCCC3)ccc21,0%,4%,4,28,-1,11%
CCCN1CCCc2cc(CN(CCCN3CCOCC3)C(=O)Nc3ccc(CC)cc3)ccc21,23µM*,11%,x,x,x,21µM*
CCNc1nc(N)c(C(=O)c2ccc(Cl)s2)s1,-1%,5%,-14,-96*,-17,1%
CC(C)(C)c1ccc(C(=O)NC(=S)NNC(=O)COc2ccccc2)cc1,13µM*,6%,2,78,3,16µM*
Cc1cc(NC(=O)c2ccc(F)cc2)ccc1-c1cc2ccccc2oc1=O,u,3%[2.28 µM],x,x,x,u
O=C(CCNC(=O)N1CC(=O)Nc2ccccc21)Nc1ccc(Br)cc1F,2%,4%,8,8,1,12%
COC(=O)C1=C(C)N(Cc2ccccc2)C(=NCc2cc(OC)c(OC)c(OC)c2)N[C@H]1CCc1ccccc1,21µM*,2%,0,-58*,-1,16µM*
O=C(c1ccoc1)N1CCC2(CC1)Oc1ccc(F)cc1C(=O)C21CC(c2ccc(Cl)cc2)=NO1 (stereo unspecified),u,7%,-7,-56*,-5,u
Cc1cccc(Nc2nc(N)nc(CN3CCN(C)CC3)n2)c1,7%,5%,-6,0,-9,7%
Cc1ccc(CS(=O)(=O)c2nsc(C)c2C#N)cc1,-7%,1%,1,-12,6,-9%
CCOC(=O)c1cc(S(=O)(=O)N2CCN(c3ccc(F)cc3)CC2)[nH]n1,16µM*,1%,x,x,x,18µM*
Cc1c(C)c2ccc(OCC(=O)Nc3cccnc3)c(C)c2oc1=O,u,-7%,x,9,-6,18µM*
CN(C)c1ccnc(Oc2ccc(Cl)cc2)c1C#N,-17%,0%,5,1,8,u
CCc1ccccc1NC(=O)Nc1ccc2c(c1)OCO2,-11%,-1%,1,10,6,13%
SMILES,TDP1 cell CPT,TDP1 inh,CtBP-E1A inh,IL-1B inflam inh,Six1-Eya2 inh,TDP1 cell noCPT
N/C(=N\OC(=O)CSc1ccccc1)c1ccccn1,1%,0%,9,u,7,21%
CCN(CCCNC(=O)Cn1ncc2c([nH]c3ccc(C)cc32)c1=O)c1cccc(C)c1,-5%,-1%,-12,-16,10,0%
COc1cccc(CCC(=O)Nc2cccc(S(=O)(=O)N3CCCC3)c2)c1OC,u,1%,-19,-7,-6,u
CCOC(=O)c1sc(Nc2cccc(Cl)c2)nc1C,-13%,5%,-2,-87*,-6,u
CCc1ccc(NC(=O)c2cnn(-c3ccccc3)c2C)cc1,-4%,3%,7,u,4,u
O=C(c1ccc2c(=O)n(Cc3ccccc3)c(=S)[nH]c2c1)N1CCCC1,-22%,8%,3,36,-2,u
C=CCNc1nc(NCc2ccc(NC(C)=O)cc2)c2sc(-c3ccccc3)cc2n1,8.2µM*,x,-9,u,-9,9.2µM*
CCCCSc1nnc2n(CCc3ccccc3)c(=O)c3c4c(sc3n12)COC(C)(C)C4,23µM*,5%,-2,-3,7,23µM*
COc1cccc(C(=O)NCCN2C(=O)S/C(=C/c3cccs3)C2=O)c1OC,-25%,3%,-3,-25,-12,u
CC1=C(C(=O)N(C)C)CC(CC(=O)NCC2CCCCC2)C(=O)N1Cc1ccc(F)cc1 (stereo unspecified),u,x,4,-27,8,u
CCNc1nc(NCC)n2c(SCC(=O)c3ccc(C(C)C)cc3)nnc2n1,23µM*,-3%,-12,12,0,26µM*
Nc1c(Cl)ncnc1N/N=C/c1ccc(O)cc1,-25%,x,-19,0,u,-30%
CCOC(=O)C1=C(CSc2nc3c(cc2C#N)CCC3)OC(N)=C(C#N)C1c1ccccc1 (stereo unspecified),29µM*,4%,-3,19,-2,u
COc1cc(S(=O)(=O)Nc2ccc(C)cc2)ccc1N=Cc1c(C)[nH]n(-c2ccc(C)cc2)c1=O,-23%,-3%,-8,-7,u,13µM*
O=C(N/N=C/c1cccc(Br)c1)c1ccc(Br)cc1,-12%,u,5,-14,-1,-19%
Cc1cc(C)n2nc(C(=O)OCC(=O)Nc3ccc4c(c3)OC(F)(F)O4)nc2n1,5%,2%,7,22,6,3%
Cc1c(C(=O)N(Cc2ccc(N(C)C)cc2)CC2CCCO2)oc2ccccc12 (stereo unspecified),23µM*,15%,u,u,u,23µM*
Cc1cccc(CN2C(=O)c3ccccc3S(=O)(=O)c3ccc(C(=O)N(C)Cc4ccccc4)cc32)c1,16µM*,1%,x,x,x,u
COc1cccc(NC(=O)Cn2c(=O)n(CCC(=O)NCc3ccccc3OC)c(=O)c3ccccc32)c1,26µM*,-4%,x,x,x,u
CS(=O)(=O)Cc1ccc(C(=O)NC2CCSc3ccccc32)cc1 (stereo unspecified),5%,3%,-21,0,-2,2%
COc1ccc2[nH]c(=O)c(CNc3cc(C)ccc3C)cc2c1,15µM*,x,0,-16,16,15µM*
COc1ccc(NC(=O)C(c2ccc(OC)cc2)N(C)C(=O)CC2NC(=O)NC2=O)cc1 (stereo unspecified),-2%,-1%,6,13,35,1%
c1ccc2c(c1)OCC(c1csc3ncnc(N4CCCC4)c13)O2 (stereo unspecified),15µM*,1%,-2,-7,-14,10µM*
COCCn1c(=S)[nH]c2cc(C(=O)N3CCN(Cc4ccc5c(c4)OCO5)CC3)ccc2c1=O,u,9%,0,-18,0,18µM*
